Bioassay records deposited in PubChem BioAssay by National Center for Advancing Translational Sciences (NCATS).
Hits are enriched below; roughly 2.6% of the tested compounds scored in any of these assays.
Cruzain inh noDet: qHTS Assay for Promiscuous and Specific Inhibitors of Cruzain (without detergent); purified cruzain, Z-FR-AMC fluorescence, no detergent; Potency, µM, for inactives: max response, negative = inhibition, hits mostly inhibitors; 200,000 tested, 2.3% active;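 further: plate controls were enzyme without inhibitor for no effect and buffer without enzyme for full effect; nearly all actives have a fitted effect of over 40% in size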
Target sequence (P25779 123-467 limits assumed): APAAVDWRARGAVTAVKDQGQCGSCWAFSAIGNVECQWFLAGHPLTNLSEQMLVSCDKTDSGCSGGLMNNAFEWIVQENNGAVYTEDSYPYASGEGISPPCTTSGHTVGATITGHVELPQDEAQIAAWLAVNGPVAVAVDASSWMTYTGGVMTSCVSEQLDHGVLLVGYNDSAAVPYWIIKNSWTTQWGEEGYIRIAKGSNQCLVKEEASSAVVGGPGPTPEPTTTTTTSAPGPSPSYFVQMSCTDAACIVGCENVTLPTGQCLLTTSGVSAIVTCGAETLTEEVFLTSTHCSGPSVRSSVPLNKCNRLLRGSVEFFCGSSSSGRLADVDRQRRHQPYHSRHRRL
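Purified cruzain at 1.5 nM, pre-incubated 15 min with compound at room temperature in 100 mM sodium acetate pH 5.5, 5 mM DTT, 0.00005% Triton X-100. Reaction started with 2 uM Z-FR-AMC; AMC fluorescence increase over 60 s gives rate.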
Cruzain Triton: qHTS Assay for Promiscuous and Specific Inhibitors of Cruzain (with detergent); AID 1478, 2009; 200,000 tested, 0.43% active; Potency, µM, inactives show max response, negative = inhibition, actives largely listed as inhibitors; purified cruzain, Z-FR-AMC fluorescence, 0.01% Triton;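 further: plate controls were neutral wells for no effect and buffer without enzyme for full effect; nearly all actives have a fitted effect of over 40% in size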
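Z-FR-AMC hydrolysis (2 uM substrate) by cruzain (1.5 nM) monitored kinetically at ex 360/em 450 nm after 15 min room-temperature compound exposure; 0.01% Triton X-100, pH 5.5, 5 mM DTT.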
* marks the source's active call; other numbers are inactive results; ? = inconclusive. The call rests on the fitted dose curve; in most records, active means well fitted curve in the direction sought with a large enough effect; inconclusive means small, poorly fitted or top-dose-only effect, or another doubt; inactive means no such curve, though single readings can be large; an effect the other way counts as inactive or inconclusive. Potency means the concentration at half of the fitted maximal effect.

SMILES	Cruzain inh noDet	Cruzain Triton
O=C(Nc1ccc2c(c1)oc1ccccc12)c1ccc2c(c1)OCO2	?	-1%
CCc1ccc(C(=O)N2CCN(c3ccc(F)cc3)CC2)s1	2%	0%
O=C(Nc1ccccc1N1CCCC1)c1cc2ccccc2o1	-13%	-2%
O=C1NC(=O)C(=O)C(=O)N1	-8%	-1%
COc1ccc(CCn2c(C)cc(C(=O)CSc3nc(N)cc(=O)[nH]3)c2C)cc1	25µM*	0%
Cc1oc2c(cc(NS(=O)(=O)c3ccc(C(C)C)cc3)c3ccccc32)c1C(=O)O	19%	?
CCCC(=O)Nc1sc(C)c(-c2ccc(OC)cc2)c1C#N	6.3µM*	3%
CCOCCSc1nc2c(c(-c3cccs3)c1C#N)CC/C2=C/c1cccs1	16µM*	-5%
Cc1csc(NC(=O)CSc2nsc(SCC(=O)Nc3nc(C)cs3)c2C#N)n1	?	-6%
Cc1ccc(-c2n[nH]c(=O)c3ccccc23)cc1S(=O)(=O)N(C)CCO	-1%	3%
CN1CCc2c(sc(NC(=O)c3ccc(S(=O)(=O)N4CCOCC4)cc3)c2C(N)=O)C1	-20%	-13%
CCOc1ccc2nc(NC3=NC(C)(C)C=C(C)N3)nc(C)c2c1	16µM*	28µM*
Cc1cccc2cc(C#N)c(SCC(=O)N3CC(=O)Nc4ccccc43)nc12	25µM*	-3%
COc1ccc(N2CCN(c3oc(Cc4cccc5ccccc45)nc3C#N)CC2)cc1	16µM*	3%
CCOC(=O)c1c(-c2ccccc2)csc1NC(=S)NC	-3%	-14%
CC1CCc2c(sc(NC(=O)COC(=O)c3ccccc3NCc3ccco3)c2C#N)C1 (stereo not given)	16µM*	5%
O=C(CNC(=O)c1cccs1)NCC(=O)OCc1ccc(Cl)cc1Cl	7%	1%
COCCNC(=O)c1c(NC(=O)c2ccco2)n(Cc2ccccc2)c2nc3ccccc3nc12	?	-6%
Cc1ccc(CC(=O)N/N=C/c2ccc(OC(=O)c3ccc([N+](=O)[O-])cc3)cc2)cc1	?	-2%
O=C(Cn1cc2c(n1)CCCC2)NC1CCCCCC1	4%	-1%
Cc1[nH]n(-c2ccccc2)c(=O)c1C(C[N+](=O)[O-])c1ccc(Cl)cc1 (stereo not given)	4%	-9%
COc1ccccc1NS(=O)(=O)c1cc([N+](=O)[O-])ccc1N/N=C/c1c[nH]c2ccccc12	10µM*	6%
CCOc1cccc(CC(=O)N2CCc3c([nH]c4ccccc34)C2c2ccc(Cl)cc2)c1OCC (stereo not given)	20µM*	3%
COC(=O)c1ccc(NC(=O)CSc2nnc(C(C)NC(=O)c3ccccc3Cl)n2C)cc1 (stereo not given)	4%	3%
COc1ccc(/C=C/C(=O)Oc2cccc(/C=N/NC(=O)COc3c(C)cccc3C)c2)cc1	16µM*	7%
SMILES	Cruzain inh noDet	Cruzain Triton
O=C(COc1ccc2ccccc2c1)NNC(=O)Cc1ccccc1	-2%	-4%
Cc1nc(NC(=O)c2ccccc2)sc1-c1csc(NCc2ccco2)n1	16µM*	5%
Cc1ccc(OCC(=O)Nc2ccc(-c3nc4ccc(C)cc4o3)cc2)cc1	25µM*	1%
CCc1ccc(N2C(=O)CSC23C(=O)N(Cc2cccc(F)c2)c2ccccc23)cc1 (stereo not given)	-4%	0%
Cc1ccc(NC(=O)CSc2ncc(S(=O)(=O)c3ccc(C(C)C)cc3)c(=O)[nH]2)cc1C	2%	0%
Cc1cc(C)c2c(CC(=O)Nc3nccs3)coc2c1	-10%	3%
CC(/C=C1\SC(=S)N(NC(=O)c2ccc(C)cc2)C1=O)=C\c1ccccc1	32µM*	-6%
CC1CCN(c2oc(Cc3cccc4ccccc34)nc2C#N)CC1	-3%	2%
Cc1ccc(NC(=O)c2nc(S(C)(=O)=O)ncc2N(Cc2cccc(F)c2)Cc2ccco2)cc1C	?	-3%
C=C(C)CN=C1SC(C(=O)Nc2sc3c(c2C(=O)OC)CCC3)C(N)=C1C(N)=O (stereo not given)	-18%	-5%
COc1ccc(Cl)cc1NC(=O)CSc1nc(=O)n(Cc2ccco2)c2c1CCC2	12%	-5%
CCNc1nc(SC(C(C)=O)C(C)=O)nc(N(C)C)n1	-2%	5%
Cc1ccccc1-n1nc(C(=O)c2cccs2)cc(-c2nc3ccccc3[nH]2)c1=N	25µM*	-6%
Cc1ccccc1OCC(=O)NC(=S)Nc1ccc2c3c(cccc13)CC2	7.9µM*	-1%
CN(CCOc1ccc(-c2ccn(S(=O)(=O)c3ccc(Cl)cc3)n2)cc1)c1ccccn1	-29%	2%
COC(=O)c1c(NC(=S)Nc2ccccc2Cl)sc(C)c1C	13µM*	-3%
CSCC[C@H](NC(=O)OC(C)(C)C)c1nnc(SCc2ccccc2)o1	-5%	-3%
Cc1nn(-c2ccc(Cl)cc2)c(Cl)c1/C=C(\C#N)C(N)=O	4%	-3%
COc1cccc(OC)c1C(=O)NC(=S)Nc1ccc2c(c1)C(=O)N(C)C2=O	-2%	-3%
COc1ccccc1N1Cc2ccccc2C1	16µM*	-4%
C1CCN(c2nc3nonc3nc2N2CCCCC2)CC1	-4%	-2%
COc1cccc(/C=N/n2c(C)nc3ccccc32)c1OC	-9%	-4%
CCC(=O)N(Cc1ccco1)C1CC(=O)N(c2ccccc2)C1=O (stereo not given)	4%	1%
COc1cccc(N(CC(=O)N2CCN(c3ccccc3OC)CC2)S(C)(=O)=O)c1	12%	4%
O=C(CN1C(=O)C2CC=CCC2C1=O)Nc1nnc(SCc2ccc(Cl)cc2)s1 (stereo not given)	-20%	-3%
SMILES	Cruzain inh noDet	Cruzain Triton
Nc1ccc2c(c1)N1CCN=C1S2	10%	-8%
COC(=O)c1ccc2c(=O)n(CCCCCC(=O)N3CCN(c4ccc(F)cc4)CC3)c(=O)[nH]c2c1	8%	-7%
O=C1CC(c2ccccc2)Cc2[nH]c(=O)c(C(=O)Nc3ccc(F)cc3)cc21 (stereo not given)	10%	0%
O=C(Nc1cccc(F)c1)C1CCN(S(=O)(=O)c2ccc3[nH]c4c(c3c2)CCCCC4)CC1	16µM*	1%
Cc1cc(C(=O)CSc2nnc(-c3ccc(F)cc3)o2)c(C)n1CC1CCCO1 (stereo not given)	15%	4%
CC(=O)c1sc2nc(-c3cccs3)ccc2c1N	-8%	-13%
COc1cc2c(cc1OC)C1(CCCC1)CNC2C (stereo not given)	-3%	1%
COc1ccc(CN(C(=O)CSc2nnc(-c3ccccc3C)o2)c2ccc(F)cc2)cc1	-9%	-5%
COCc1cc(=O)[nH]c(Nc2nc(C)c3cc(OC)ccc3n2)n1	8%	0%
COc1cc2c(cc1NC(=O)CSc1ccc(C)cc1)oc1ccccc12	-29%	3%
Cc1nc(SCC(=O)c2cc3ccccc3oc2=O)c(C#N)c(-c2ccccc2)c1C(=O)Nc1ccccc1	20µM*	-1%
Cc1ccc(S(=O)(=O)/N=C2/C=C(Sc3ncn[nH]3)C(=O)c3ccccc32)cc1	?	-7%
O=C(NCc1ccccc1Cl)c1cc2c(s1)-c1ccc(Cl)cc1SC2	10µM*	-6%
CCOC(=O)c1c(N2C(=O)C3C4C=CC(O4)C3C2=O)sc2c1CCCC2 (stereo not given)	19%	6%
CC1CN(c2oc(Cc3cccc4ccccc34)nc2C#N)CC(C)O1 (stereo not given)	?	-5%
CC(C)C(=O)NCCc1nc2ccccc2n1CCCOc1ccc(Cl)cc1	22%	-2%
N#Cc1c(NC(=S)NC(=O)c2ccccc2)sc2c1CCN(CCc1ccccc1)C2	16µM*	-15%
